PubChem BioAssay AID624331 (National Center for Advancing Translational Sciences (NCATS), 2012)
Records with an inconclusive call do not appear. Values without a mark were called inactive. The source made the active and inactive calls. Calls come from the whole dose curve; as a rule, active = well fitted activation curve with a large enough effect; inconclusive = small, poorly fitted or top-dose-only effect; inactive = no such curve, though single readings can be large or run the other way.

Assay: qHTS assay for re-activators of p53 using a Luc reporter: Hit Validation with no p53 Expressed; for activity change, positive = activation: 0% is about no effect
Details: p53-null cells, luciferase reporter counter-screen; series mostly up to 46.1 µM; activity change, positive = activation: at the top concentration
Procedure, shortened: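 Without p53 expression, cells (1000/well, Opti-MEM + 10% FBS) were exposed 24 h at 37 deg C to compounds in a 1:5 series from 10 mM stock (top 46.1 µM in well). Luminescent signal read 10 min after Amplite addition; actives flag unspecific activation.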
Potency is the fitted concentration of half-maximal effect.

Compound	activity change, positive = activation [%]	Potency
Cc1ccc(NC(=O)c2ccc3nc[nH]c3c2)cc1C	9.85	–
Cc1occc1C(=O)NNC(=S)Nc1ccccc1C(F)(F)F	1.85	–
Cc1ccc(C(=O)Nc2ccc(Cl)cn2)cc1	26.6	–
CCCCn1c(O)c(N=Nc2ccccc2O)c2ccccc21	-32.9	–
CCOC(=O)NC1(Nc2ccc(C)cc2)Oc2ccccc2O1	91	–
Cc1cc(F)ccc1NC(=O)Nc1ccc2c(c1)OCO2	-27.5	–
O=C(Cc1ccccc1)NCc1ccc(F)cc1	13.7	–
COc1ccccc1NC(CC(=O)c1ccccc1)C(=O)OCC(=O)c1ccc(C)cc1 (centres undefined)	99.4	–
CC1(C)NC(=O)N(CC(=O)N2CCN(S(=O)(=O)c3ccccc3C(F)(F)F)CC2)C1=O	12.1	–
Cc1ccc(C)n1-c1cccc(NC(=O)c2ccccc2)c1	-22.5	–
O=C(/C=C/Nc1ccccc1C(=O)O)c1cccs1	18	–
O=C(Nc1ccc(F)cc1F)c1cc2nc3c(c(C(F)(F)F)n2n1)CCCC3	–	5.8 µM (active)
Cn1c(-c2ncc(F)cc2F)cc2onc(-c3c(F)cccc3Cl)c2c1=O	66.8	–
CCCCNc1ncnc2c1cnn2-c1ccccc1	-0.0123	–
COc1ccc2oc(-c3cccc(NC(=O)CSc4ccc(Cl)cc4)c3)nc2c1	46.1	–
Cc1cc(/C=C2/C(=O)NN(c3ccccc3)C2=O)c(C)n1-c1cccc(O)c1	-18.1	–
O=C1/C(=C/Nc2ccc3c(c2)OCO3)CCc2ccccc21	-43.5	–
Cc1nn(-c2ccccc2)c(/N=C/c2ccccc2O)c1-c1ccccc1	-56.3	–
CN(CC(=O)Nc1ccc(Cl)c(Cl)c1)C(=O)C1CCCC1	-43.5	–
O=C(NN=C1CCCCCC1)c1cccs1	57	–

Compound	activity change, positive = activation [%]	Potency
O=C(NOCc1ccccc1)c1ccccc1	21.7	–
NC(=O)c1ccc(-n2c(CCC(=O)O)ccc2-c2cccs2)cc1	6.11	–
NNc1nc(-c2ccccc2)nc2sc3c(c12)CCCC3	29.2	–
O=C(/C=C/c1ccccc1)NC1CCSC1=O (centres undefined)	–	16.4 µM (active)
CCOC(=O)c1csc(Nc2nc3ccc(F)cc3s2)n1	16.4	–
CC(C)C(=O)Nc1ccc(-c2nc3cccnc3o2)cc1	20.2	–
O=C(N/N=C/c1cn(-c2ccccc2)nc1-c1cc2ccccc2o1)c1ccccc1Br	41.5	–
CN=c1scc(-c2cccs2)n1/N=C/c1ccc(O)c(O)c1O	36.5	–
O=C(CSc1nnnn1C1CCCCC1)NCCc1ccccc1	-22.1	–
COc1ccccc1-c1c(C)nn2c(C)c(C(C)=O)cnc12	-26.5	–
COc1ccccc1OCCn1nnc2ccccc21	48.1	–
CC1CCCN(C(=O)CN2C(=O)c3ccccc3S2(=O)=O)C1 (centres undefined)	13.4	–
C=CCn1c(C)cc(C(=O)COC(=O)c2ccc(N)c([N+](=O)[O-])c2)c1C	-12.9	–
CN(C(=O)CSc1nnc(-c2ccco2)o1)C1CCCCC1	-25.1	–
O=C(O)CCCC(=O)NCCc1ccncc1	18.6	–
C#CC(C)(CC)NC(=O)Cn1nnc(-c2ccc(S(C)(=O)=O)cc2)n1 (centres undefined)	-8.63	–
O=C(CSc1nnc(-c2ccc(O)cc2)o1)N1CCOCC1	88.1	–
Cc1csc(NC(=O)/C=C/c2ccc(C)o2)n1	13.6	–
Cc1cccc(NC(=O)c2oc3c(c2C)C(=O)CC(C)(C)C3)n1	-5.25	–
